{
  "source": "PubChem BioAssay (NCATS)",
  "test": "qHTS Assay for Lipid Storage Modulators (AID 1519); for activity change, negative = inhibition: % is set by controls: 0 for no effect and ±100 for the full control effect",
  "conditions": "Drosophila S3 cells, BODIPY lipid droplet/cell ratio, laser cytometry, cells loaded with oleic acid",
  "from_the_text": "NIH Molecular Libraries Probe Production Centers Network [MLPCN]\nNIH Chemical Genomics Center [NCGC]\nAssay Submitter (PI): Beller, Mathias; Max-Planck-Institut fur Biophysikalische Chemie\nNCGC Assay Overview: Storing lipids as a reservoir for energy or the anabolism of elementary metabolites is a common feature of probably all cells and is conserved from bacteria to humans. The universal cellular lipid storage organelle is the so-called lipid storage droplet (LD). Although ubiquitous, LDs share a simple structure composed of a hydrophobic core that harbors the storage lipids, which is shielded by a droplet-specific phospholipid monolayer to which proteins are attached. The current model of LD biogenesis involves an incorporation of the lipid core into the membrane leaflets of the endoplasmic reticulum (ER) followed by a subsequent budding-like maturation of a LD, which ultimately pinches off. Once released, LD volume can increase by localized lipogenesis or fusion of existing droplets. Storage lipids are re-mobilized enzymatically by lipase activity. Lipase regulation in the adipocyte is heavily studied and involves multiple components including catecholamine signaling, the LD-associated proteins Perilipin and comparative gene identification-58 (CGI-58) and at least two lipases named hormone sensitive lipase (HSL) and adipocyte triglyceride lipase (ATGL). LD regulation outside of the adipocyte is poorly understood and only few components are known. However, there is an urgent need to learn more about ectopic fat depots as mislocalized storage of lipids, for example in the liver or muscle, is an eminent health problem associated with insulin resistance or the metabolic syndrome. We developed a laser-scanning cytometer assay to enable 1,536-well screening and combined the results of the small molecules screen with an RNAi database based on lipid storage.\nNCGC Assay Protocol Summary:\nWe dispensed 4 uL of cells at 1.25 x 10^6 cells/mL into LoBase Aurora COC 1,536-well plates (black walled, clear bottom) with a bottle-valve solenoid-based dispenser (Aurora) to obtain 5,000 cells/well. Triacsin C (Sigma-Aldrich T-4540), an inhibitor of long-chain fatty acyl CoA synthetase that blocks synthesis of triglycerides, was used as a positive control for lipid under-storage. A total of 23 nL of compound solution of different concentrations were transferred to the assay plates using a Kalypsys pin tool equipped with a 1,536-pin array containing 10-nL slotted pins (FP1S10, 0.457-mm diameter, 50.8 mm long; V&P Scientific). One microliter of oleic acid (400 uM) was added, and the plate was lidded with stainless steel rubber gasket lined lids containing pinholes. […] Fluorescence was detected by excitation of the fluorophores with a 488-nm laser on an Acumen Explorer (TTP Lab Tech). The total intensity in channel 1 (500-530 nm) reflected lipid droplet accumulation. […] The ratio of the total intensity in PMT channel 1 over total intensity of channel 3 was also calculated. Percent activity was computed relative to an internal control (100% inhibited lipid droplet deposition due to the presence of 20 uM Triacsin C), which was added to 32 wells/plate.",
  "key": {"[1]": {"conditions": "measured here: cell count channel max response"}, "[2]": {"conditions": "measured here: lipid channel max response"}},
  "note": "“And” between values parts separate entries of the source, which are not always exact repeats. Equal entries are not always repeated. Inconclusive results are not listed. The source made the active and inactive calls. Calls come from the whole dose curve.",
  "data": [
    {"smiles": "N[C@@H]1CONC1=O", "values": [
      {"measurement": "activity change, negative = inhibition", "setting": "at 25.7 µM (top of the series)", "result": "-1.13% (inactive) and 2.32% (inactive)"},
      {"measurement": "activity change, negative = inhibition", "setting": "at 57.5 µM (top of the series)", "result": "0.855% (inactive)"},
      {"measurement": "max response", "setting": "[1]", "result": "-10.2% and -6.54% and 0.81%"},
      {"measurement": "max response", "setting": "[2]", "result": "-10.7% and -4.08% and 1.58%"}
    ]},
    {"smiles": "NNCCc1ccccc1", "values": [
      {"measurement": "activity change, negative = inhibition", "setting": "at 25.7 µM (top of the series)", "result": "1.11% (inactive)"},
      {"measurement": "activity change, negative = inhibition", "setting": "at 57.5 µM (top of the series)", "result": "11.9% (inactive)"},
      {"measurement": "max response", "setting": "[1]", "result": "3.17% and -11.1%"},
      {"measurement": "max response", "setting": "[2]", "result": "-2.33% and 4.58%"}
    ]},
    {"smiles": "Cc1[nH]c(=O)c(C#N)cc1-c1ccncc1", "values": [
      {"measurement": "activity change, negative = inhibition", "setting": "at 25.7 µM (top of the series)", "result": "2.58% (inactive)"},
      {"measurement": "activity change, negative = inhibition", "setting": "at 57.5 µM (top of the series)", "result": "-0.858% (inactive)"},
      {"measurement": "max response", "setting": "[1]", "result": "-8.19% and -12.8%"},
      {"measurement": "max response", "setting": "[2]", "result": "-4.74% and -14.2%"}
    ]},
    {"smiles": "COc1ccc2nc(S(=O)Cc3ncc(C)c(OC)c3C)[nH]c2c1", "note": "(stereo not given)", "values": [
      {"measurement": "activity change, negative = inhibition", "setting": "at 25.7 µM (top of the series)", "result": "-4.82% (inactive)"},
      {"measurement": "max response", "setting": "[1]", "result": 6.97, "unit": "%"},
      {"measurement": "max response", "setting": "[2]", "result": 1.74, "unit": "%"}
    ]},
    {"smiles": "Cn1cnc([N+](=O)[O-])c1Sc1ncnc2nc[nH]c12", "values": [
      {"measurement": "activity change, negative = inhibition", "setting": "at 25.7 µM (top of the series)", "result": "-1.38% (inactive)"},
      {"measurement": "activity change, negative = inhibition", "setting": "at 57.5 µM (top of the series)", "result": "0.323% (inactive) and -0.298% (inactive)"},
      {"measurement": "max response", "setting": "[1]", "result": "0.534% and 6.17% and -33.4%"},
      {"measurement": "max response", "setting": "[2]", "result": "0.0916% and 9.95% and -32.9%"}
    ]},
    {"smiles": "CCCc1nc2c(C)cc(-c3nc4ccccc4n3C)cc2n1Cc1ccc(-c2ccccc2C(=O)O)cc1", "values": [
      {"measurement": "activity change, negative = inhibition", "setting": "at 57.5 µM (top of the series)", "result": "-11.9% (inactive)"},
      {"measurement": "max response", "setting": "[1]", "result": -6.13, "unit": "%"},
      {"measurement": "max response", "setting": "[2]", "result": -15.7, "unit": "%"}
    ]},
    {"smiles": "Cc1ccccc1C(OCCN(C)C)c1ccccc1", "note": "(stereo not given)", "values": [
      {"measurement": "activity change, negative = inhibition", "setting": "at 57.5 µM (top of the series)", "result": "-0.936% (inactive)"},
      {"measurement": "max response", "setting": "[1]", "result": -31.3, "unit": "%"},
      {"measurement": "max response", "setting": "[2]", "result": -33.7, "unit": "%"}
    ]},
    {"smiles": "CC(C[N+](C)(C)C)OC(N)=O", "note": "(stereo not given)", "values": [
      {"measurement": "activity change, negative = inhibition", "setting": "at 57.5 µM (top of the series)", "result": "0.608% (inactive)"},
      {"measurement": "max response", "setting": "[1]", "result": -11.2, "unit": "%"},
      {"measurement": "max response", "setting": "[2]", "result": -6.21, "unit": "%"}
    ]},
    {"smiles": "c1ccc([C@H]2CN3CCSC3=N2)cc1", "values": [
      {"measurement": "activity change, negative = inhibition", "setting": "at 57.5 µM (top of the series)", "result": "0.161% (inactive)"},
      {"measurement": "max response", "setting": "[1]", "result": 21.4, "unit": "%"},
      {"measurement": "max response", "setting": "[2]", "result": 20.7, "unit": "%"}
    ]},
    {"smiles": "CCN(CC)CCCC(C)Nc1ccnc2cc(Cl)ccc12", "note": "(stereo not given)", "values": [
      {"measurement": "activity change, negative = inhibition", "setting": "at 57.5 µM (top of the series)", "result": "4.83% (inactive)"},
      {"measurement": "max response", "setting": "[1]", "result": 12.7, "unit": "%"},
      {"measurement": "max response", "setting": "[2]", "result": 21.7, "unit": "%"}
    ]},
    {"smiles": "O=NN(CCCl)C(=O)NCCCl", "values": [
      {"measurement": "activity change, negative = inhibition", "setting": "at 57.5 µM (top of the series)", "result": "-2.32% (inactive)"},
      {"measurement": "max response", "setting": "[1]", "result": -3.08, "unit": "%"},
      {"measurement": "max response", "setting": "[2]", "result": -6.13, "unit": "%"}
    ]},
    {"smiles": "CCCc1nn(C)c2c(=O)[nH]c(-c3cc(S(=O)(=O)N4CCN(C)CC4)ccc3OCC)nc12", "values": [
      {"measurement": "activity change, negative = inhibition", "setting": "at 57.5 µM (top of the series)", "result": "9.83% (inactive)"},
      {"measurement": "max response", "setting": "[1]", "result": 12.2, "unit": "%"},
      {"measurement": "max response", "setting": "[2]", "result": 27.6, "unit": "%"}
    ]}
  ]
}
